# According to PMC11006913:
# Substitutions are numbered along the chain they refer to.
# Assays:
# Experiment in all cases: PBM; 200 nM protein, PBS
# Settings in all cases: dsDNA, one strand shown
# HOXA7 [1] = molecular target: HOXA7 (Homo sapiens, UniProt P31268 116-202)
# HOXC10 [2] = molecular target: HOXC10 (Homo sapiens, UniProt Q9NYD6 254-340)
# HOXB6 [3] = molecular target: HOXB6 (Homo sapiens, UniProt P17509 132-218, K202E)
# HOXC10 [4] = molecular target: HOXC10 (Homo sapiens, UniProt Q9NYD6 254-340, K271E)
# HOXA7 [5] = molecular target: HOXA7 (Homo sapiens, UniProt P31268 116-202, W177C)
# HOXB6 [6] = molecular target: HOXB6 (Homo sapiens, UniProt P17509 132-218)
# PAX4 [7] = molecular target: T1, PAX4 (Homo sapiens, UniProt O43316 9-242, R200K)
# T1 sequence: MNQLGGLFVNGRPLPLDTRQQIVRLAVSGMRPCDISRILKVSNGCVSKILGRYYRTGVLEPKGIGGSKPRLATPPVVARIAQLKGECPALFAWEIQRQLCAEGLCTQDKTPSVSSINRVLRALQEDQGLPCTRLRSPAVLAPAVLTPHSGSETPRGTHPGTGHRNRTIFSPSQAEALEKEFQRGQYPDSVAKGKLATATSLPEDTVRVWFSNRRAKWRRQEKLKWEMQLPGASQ
# PAX4 [8] = molecular target: T2, PAX4 (Homo sapiens, UniProt O43316 9-242)
# T2 sequence: T1 sequence with K192R
# MSX2 [9] = molecular target: MSX2 (Homo sapiens, UniProt P35548 130-214, R199I)
# ALX1 [10] = molecular target: ALX1 (Homo sapiens, UniProt Q15699 118-204, L144V)
# PAX4 [11] = molecular target: T3, PAX4 (Homo sapiens, UniProt O43316 9-242, R200Q)
# T3 sequence: T1 sequence with K192Q
# ALX1 [12] = molecular target: ALX1 (Homo sapiens, UniProt Q15699 118-204, L144R)
# PAX4 [13] = molecular target: T4, PAX4 (Homo sapiens, UniProt O43316 9-242, F177V)
# T4 sequence: T1 sequence with F169V, K192R
# MSX2 [14] = molecular target: MSX2 (Homo sapiens, UniProt P35548 130-214)
# PAX4 [15] = molecular target: T5, PAX4 (Homo sapiens, UniProt O43316 9-242, F177Y)
# T5 sequence: T1 sequence with F169Y, K192R
# VAX1 [16] = molecular target: VAX1 (Homo sapiens, UniProt Q5SQQ9 86-172)
# MSX2 [17] = molecular target: MSX2 (Homo sapiens, UniProt P35548 130-214, F161Y)
# VAX1 [18] = molecular target: VAX1 (Homo sapiens, UniProt Q5SQQ9 86-172, T142I)
# PAX4 [19] = molecular target: T6, PAX4 (Homo sapiens, UniProt O43316 9-242, R227W)
# T6 sequence: T1 sequence with K192R, R219W
# ALX1 [20] = molecular target: ALX1 (Homo sapiens, UniProt Q15699 118-204)
# VAX1 [21] = molecular target: VAX1 (Homo sapiens, UniProt Q5SQQ9 86-172, K157R)
# HOXA2 [22] = molecular target: HOXA2 (Homo sapiens, UniProt O43364 129-215, R185T)
# NKX2-6 [23] = molecular target: T7, NKX2-6 (Homo sapiens, UniProt A6NCS4 118-204, R150C)
# T7 sequence: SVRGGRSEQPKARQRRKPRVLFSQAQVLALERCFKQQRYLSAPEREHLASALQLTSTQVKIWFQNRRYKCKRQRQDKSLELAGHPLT
# HOXA2 [24] = molecular target: HOXA2 (Homo sapiens, UniProt O43364 129-215, R185K)
# HOXA2 [25] = molecular target: HOXA2 (Homo sapiens, UniProt O43364 129-215, Y150S)
# HOXA2 [26] = molecular target: HOXA2 (Homo sapiens, UniProt O43364 129-215)
# ALX4 [27] = molecular target: ALX4 (Homo sapiens, UniProt Q9H161 200-286)
# ALX4 [28] = molecular target: ALX4 (Homo sapiens, UniProt Q9H161 200-286, Q225E)
# NKX2-6 [29] = molecular target: T8, NKX2-6 (Homo sapiens, UniProt A6NCS4 118-204)
# T8 sequence: T7 sequence with C33R
# NKX2-6 [30] = molecular target: T9, NKX2-6 (Homo sapiens, UniProt A6NCS4 118-204, F151L)
# T9 sequence: T7 sequence with C33R, F34L
# PROP1 [31] = molecular target: PROP1 (Homo sapiens, UniProt O75360 56-141)
# PROP1 [32] = molecular target: PROP1 (Homo sapiens, UniProt O75360 56-141, R99H)
# PROP1 [33] = molecular target: PROP1 (Homo sapiens, UniProt O75360 56-141, F88S)
# ALX3 = ALX3 (Homo sapiens, UniProt O95076 139-225)
# PITX2 = PITX2 (Homo sapiens, UniProt Q99697 72-157)
# HOXA7 (Homo sapiens, UniProt P31268 116-202), sequence (P31268 116-202): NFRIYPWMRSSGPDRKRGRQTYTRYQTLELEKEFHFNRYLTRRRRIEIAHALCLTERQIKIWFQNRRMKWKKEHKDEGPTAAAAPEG
# ALX1 (Homo sapiens, UniProt Q15699 118-204), sequence (Q15699 118-204): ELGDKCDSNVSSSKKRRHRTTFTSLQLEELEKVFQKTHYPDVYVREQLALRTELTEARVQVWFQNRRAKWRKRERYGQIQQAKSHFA
# ALX1 (Homo sapiens, UniProt Q15699 118-204, L144V), sequence (Q15699 118-204 L144V): as the sequence (Q15699 118-204) above, with L27V counted along it
# ALX1 (Homo sapiens, UniProt Q15699 118-204, L144R), sequence (Q15699 118-204 L144R): as the sequence (Q15699 118-204) above, with L27R counted along it
# MSX2 (Homo sapiens, UniProt P35548 130-214, F161Y), sequence (P35548 130-214 F161Y): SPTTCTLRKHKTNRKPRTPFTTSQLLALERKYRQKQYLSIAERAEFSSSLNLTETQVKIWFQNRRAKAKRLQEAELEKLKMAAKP
# HOXA7 (Homo sapiens, UniProt P31268 116-202, W177C), sequence (P31268 116-202 W177C): as the sequence (P31268 116-202) above, with W62C counted along it
# VAX1 (Homo sapiens, UniProt Q5SQQ9 86-172, K157R), sequence (Q5SQQ9 86-172 K157R): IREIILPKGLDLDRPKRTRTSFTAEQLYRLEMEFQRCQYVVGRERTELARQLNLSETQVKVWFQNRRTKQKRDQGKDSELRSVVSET
# HOXB6 (Homo sapiens, UniProt P17509 132-218), sequence (P17509 132-218): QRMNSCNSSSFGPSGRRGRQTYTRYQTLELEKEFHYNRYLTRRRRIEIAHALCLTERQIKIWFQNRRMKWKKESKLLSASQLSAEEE
# MSX2 (Homo sapiens, UniProt P35548 130-214, R199I), sequence (P35548 130-214 R199I): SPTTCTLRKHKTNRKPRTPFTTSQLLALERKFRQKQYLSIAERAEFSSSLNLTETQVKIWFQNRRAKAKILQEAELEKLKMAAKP
# VAX1 (Homo sapiens, UniProt Q5SQQ9 86-172, T142I), sequence (Q5SQQ9 86-172 T142I): as the sequence (Q5SQQ9 86-172 K157R) above, with T57I, R72K counted along it
# VAX1 (Homo sapiens, UniProt Q5SQQ9 86-172), sequence (Q5SQQ9 86-172): as the sequence (Q5SQQ9 86-172 K157R) above, with R72K counted along it
# HOXB6 (Homo sapiens, UniProt P17509 132-218, K202E), sequence (P17509 132-218 K202E): as the sequence (P17509 132-218) above, with K71E counted along it
# MSX2 (Homo sapiens, UniProt P35548 130-214), sequence (P35548 130-214): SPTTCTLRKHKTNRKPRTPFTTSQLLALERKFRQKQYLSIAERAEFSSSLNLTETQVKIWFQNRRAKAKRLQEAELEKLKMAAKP
# PROP1 (Homo sapiens, UniProt O75360 56-141, F88S), sequence (O75360 56-141 F88S): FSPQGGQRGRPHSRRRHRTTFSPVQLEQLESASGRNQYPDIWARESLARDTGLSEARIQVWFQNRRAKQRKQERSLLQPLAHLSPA
# PROP1 (Homo sapiens, UniProt O75360 56-141, R99H), sequence (O75360 56-141 R99H): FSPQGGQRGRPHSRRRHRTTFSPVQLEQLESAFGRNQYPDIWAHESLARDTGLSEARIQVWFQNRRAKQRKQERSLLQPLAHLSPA
# PROP1 (Homo sapiens, UniProt O75360 56-141), sequence (O75360 56-141): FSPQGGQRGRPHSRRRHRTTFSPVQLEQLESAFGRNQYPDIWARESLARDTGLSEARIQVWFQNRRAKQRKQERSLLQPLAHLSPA
# HOXA2 (Homo sapiens, UniProt O43364 129-215, R185T), sequence (O43364 129-215 R185T): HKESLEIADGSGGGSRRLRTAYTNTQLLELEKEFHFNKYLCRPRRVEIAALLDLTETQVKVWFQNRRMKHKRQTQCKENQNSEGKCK
# HOXA2 (Homo sapiens, UniProt O43364 129-215, Y150S), sequence (O43364 129-215 Y150S): as the sequence (O43364 129-215 R185T) above, with Y22S, T57R counted along it
# ALX4 (Homo sapiens, UniProt Q9H161 200-286, Q225E), sequence (Q9H161 200-286 Q225E): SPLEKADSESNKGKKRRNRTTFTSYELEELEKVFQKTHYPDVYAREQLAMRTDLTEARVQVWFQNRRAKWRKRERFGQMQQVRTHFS
# HOXA2 (Homo sapiens, UniProt O43364 129-215), sequence (O43364 129-215): as the sequence (O43364 129-215 R185T) above, with T57R counted along it
# ALX4 (Homo sapiens, UniProt Q9H161 200-286), sequence (Q9H161 200-286): as the sequence (Q9H161 200-286 Q225E) above, with E26Q counted along it
# ALX3, sequence (O95076 139-225): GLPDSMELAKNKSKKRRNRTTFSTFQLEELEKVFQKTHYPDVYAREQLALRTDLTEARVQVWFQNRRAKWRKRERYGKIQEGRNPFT
# HOXC10 (Homo sapiens, UniProt Q9NYD6 254-340, K271E), sequence (Q9NYD6 254-340 K271E): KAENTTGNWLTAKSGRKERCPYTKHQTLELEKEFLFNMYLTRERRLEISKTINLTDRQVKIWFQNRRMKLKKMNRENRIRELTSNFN
# HOXC10 (Homo sapiens, UniProt Q9NYD6 254-340), sequence (Q9NYD6 254-340): as the sequence (Q9NYD6 254-340 K271E) above, with E18K counted along it
# HOXA2 (Homo sapiens, UniProt O43364 129-215, R185K), sequence (O43364 129-215 R185K): as the sequence (O43364 129-215 R185T) above, with T57K counted along it
sequence,measurement,setting,value
GAGTCCGC,binding signal,HOXA7 [1],"8.56 upbm affinity estimate (log intensity, higher = more binding, comparable within an allelic series)"
same,binding signal,HOXC10 [2],"10.1 upbm affinity estimate (log intensity, higher = more binding, comparable within an allelic series)"
same,binding signal,HOXB6 [3],"9.05 upbm affinity estimate (log intensity, higher = more binding, comparable within an allelic series)"
same,binding signal,HOXC10 [4],"10.1 upbm affinity estimate (log intensity, higher = more binding, comparable within an allelic series)"
same,binding signal,HOXA7 [5],"8.39 upbm affinity estimate (log intensity, higher = more binding, comparable within an allelic series)"
same,binding signal,HOXB6 [6],"8.98 upbm affinity estimate (log intensity, higher = more binding, comparable within an allelic series)"
CCTGGTCC,binding signal,HOXA7 [1],"8.3 upbm affinity estimate (log intensity, higher = more binding, comparable within an allelic series)"
same,binding signal,PAX4 [7],"9.07 upbm affinity estimate (log intensity, higher = more binding, comparable within an allelic series)"
same,binding signal,PAX4 [8],"9.15 upbm affinity estimate (log intensity, higher = more binding, comparable within an allelic series)"
same,binding signal,MSX2 [9],"9.44 upbm affinity estimate (log intensity, higher = more binding, comparable within an allelic series)"
same,binding signal,ALX1 [10],"6.39 upbm affinity estimate (log intensity, higher = more binding, comparable within an allelic series)"
same,binding signal,PAX4 [11],"9.31 upbm affinity estimate (log intensity, higher = more binding, comparable within an allelic series)"
same,binding signal,ALX1 [12],"6.31 upbm affinity estimate (log intensity, higher = more binding, comparable within an allelic series)"
same,binding signal,PAX4 [13],"9.26 upbm affinity estimate (log intensity, higher = more binding, comparable within an allelic series)"
same,binding signal,MSX2 [14],"9.47 upbm affinity estimate (log intensity, higher = more binding, comparable within an allelic series)"
same,binding signal,PAX4 [15],"9.15 upbm affinity estimate (log intensity, higher = more binding, comparable within an allelic series)"
same,binding signal,VAX1 [16],"7.22 upbm affinity estimate (log intensity, higher = more binding, comparable within an allelic series)"
same,binding signal,MSX2 [17],"9.52 upbm affinity estimate (log intensity, higher = more binding, comparable within an allelic series)"
same,binding signal,VAX1 [18],"7.32 upbm affinity estimate (log intensity, higher = more binding, comparable within an allelic series)"
same,binding signal,PAX4 [19],"9.31 upbm affinity estimate (log intensity, higher = more binding, comparable within an allelic series)"
same,binding signal,HOXA7 [5],"8.35 upbm affinity estimate (log intensity, higher = more binding, comparable within an allelic series)"
same,binding signal,ALX1 [20],"6.34 upbm affinity estimate (log intensity, higher = more binding, comparable within an allelic series)"
same,binding signal,VAX1 [21],"7.26 upbm affinity estimate (log intensity, higher = more binding, comparable within an allelic series)"
CCAGCTGG,binding signal,HOXA7 [1],"8.23 upbm affinity estimate (log intensity, higher = more binding, comparable within an allelic series)"
same,binding signal,HOXA2 [22],"7.34 upbm affinity estimate (log intensity, higher = more binding, comparable within an allelic series)"
same,binding signal,NKX2-6 [23],"9.68 upbm affinity estimate (log intensity, higher = more binding, comparable within an allelic series)"
same,binding signal,HOXA2 [24],"10.4 upbm affinity estimate (log intensity, higher = more binding, comparable within an allelic series)"
same,binding signal,HOXA2 [25],"10.5 upbm affinity estimate (log intensity, higher = more binding, comparable within an allelic series)"
same,binding signal,HOXA7 [5],"8.36 upbm affinity estimate (log intensity, higher = more binding, comparable within an allelic series)"
same,binding signal,HOXA2 [26],"7.34 upbm affinity estimate (log intensity, higher = more binding, comparable within an allelic series)"
GCTATAAC,binding signal,HOXA7 [1],"9.4 upbm affinity estimate (log intensity, higher = more binding, comparable within an allelic series)"
same,binding signal,ALX1 [10],"8.22 upbm affinity estimate (log intensity, higher = more binding, comparable within an allelic series)"
same,binding signal,ALX1 [12],"8.11 upbm affinity estimate (log intensity, higher = more binding, comparable within an allelic series)"
same,binding signal,HOXA7 [5],"8.68 upbm affinity estimate (log intensity, higher = more binding, comparable within an allelic series)"
same,binding signal,ALX1 [20],"8.21 upbm affinity estimate (log intensity, higher = more binding, comparable within an allelic series)"
CGTCGCCC,binding signal,HOXA7 [1],"8.61 upbm affinity estimate (log intensity, higher = more binding, comparable within an allelic series)"
same,binding signal,ALX1 [10],"6.4 upbm affinity estimate (log intensity, higher = more binding, comparable within an allelic series)"
same,binding signal,ALX1 [12],"6.34 upbm affinity estimate (log intensity, higher = more binding, comparable within an allelic series)"
same,binding signal,HOXA7 [5],"8.42 upbm affinity estimate (log intensity, higher = more binding, comparable within an allelic series)"
same,binding signal,ALX1 [20],"6.57 upbm affinity estimate (log intensity, higher = more binding, comparable within an allelic series)"
GAATATAA,binding signal,HOXA7 [1],"9.85 upbm affinity estimate (log intensity, higher = more binding, comparable within an allelic series)"
same,binding signal,ALX4 [27],"10.8 upbm affinity estimate (log intensity, higher = more binding, comparable within an allelic series)"
same,binding signal,ALX4 [28],"9.99 upbm affinity estimate (log intensity, higher = more binding, comparable within an allelic series)"
same,binding signal,HOXA7 [5],"8.92 upbm affinity estimate (log intensity, higher = more binding, comparable within an allelic series)"
CCGGGGGC,binding signal,HOXA7 [1],"8.67 upbm affinity estimate (log intensity, higher = more binding, comparable within an allelic series)"
same,binding signal,NKX2-6 [29],"9.19 upbm affinity estimate (log intensity, higher = more binding, comparable within an allelic series)"
same,binding signal,NKX2-6 [30],"8.93 upbm affinity estimate (log intensity, higher = more binding, comparable within an allelic series)"
same,binding signal,HOXA7 [5],"8.26 upbm affinity estimate (log intensity, higher = more binding, comparable within an allelic series)"
AGCTTTCC,binding signal,HOXA7 [1],"8.42 upbm affinity estimate (log intensity, higher = more binding, comparable within an allelic series)"
same,binding signal,PROP1 [31],"6.7 upbm affinity estimate (log intensity, higher = more binding, comparable within an allelic series)"
same,binding signal,PROP1 [32],"6.84 upbm affinity estimate (log intensity, higher = more binding, comparable within an allelic series)"
same,binding signal,PROP1 [33],"7.01 upbm affinity estimate (log intensity, higher = more binding, comparable within an allelic series)"
same,binding signal,HOXA7 [5],"8.43 upbm affinity estimate (log intensity, higher = more binding, comparable within an allelic series)"
AATTACCC,binding signal,HOXA7 [1],"11.4 upbm affinity estimate (log intensity, higher = more binding, comparable within an allelic series)"
same,binding signal,HOXB6 [3],"9.85 upbm affinity estimate (log intensity, higher = more binding, comparable within an allelic series)"
same,binding signal,VAX1 [16],"12.7 upbm affinity estimate (log intensity, higher = more binding, comparable within an allelic series)"
same,binding signal,MSX2 [17],"13 upbm affinity estimate (log intensity, higher = more binding, comparable within an allelic series)"
same,binding signal,VAX1 [18],"12.5 upbm affinity estimate (log intensity, higher = more binding, comparable within an allelic series)"
same,binding signal,HOXA7 [5],"8.89 upbm affinity estimate (log intensity, higher = more binding, comparable within an allelic series)"
same,binding signal,VAX1 [21],"12.6 upbm affinity estimate (log intensity, higher = more binding, comparable within an allelic series)"
same,binding signal,HOXB6 [6],"11.7 upbm affinity estimate (log intensity, higher = more binding, comparable within an allelic series)"
AACTTTAT,binding signal,HOXA7 [1],"9.71 upbm affinity estimate (log intensity, higher = more binding, comparable within an allelic series)"
same,binding signal,ALX3,"9.63 upbm affinity estimate (log intensity, higher = more binding, comparable within an allelic series)"
same,binding signal,HOXA7 [5],"8.8 upbm affinity estimate (log intensity, higher = more binding, comparable within an allelic series)"
ATATTAGA,binding signal,HOXA7 [1],"9.95 upbm affinity estimate (log intensity, higher = more binding, comparable within an allelic series)"
same,binding signal,MSX2 [9],"11.1 upbm affinity estimate (log intensity, higher = more binding, comparable within an allelic series)"
same,binding signal,MSX2 [14],"11.8 upbm affinity estimate (log intensity, higher = more binding, comparable within an allelic series)"
same,binding signal,MSX2 [17],"11.5 upbm affinity estimate (log intensity, higher = more binding, comparable within an allelic series)"
same,binding signal,HOXA7 [5],"8.88 upbm affinity estimate (log intensity, higher = more binding, comparable within an allelic series)"
AGGGCATG,binding signal,HOXA7 [1],"8.51 upbm affinity estimate (log intensity, higher = more binding, comparable within an allelic series)"
same,binding signal,PITX2,"7.96 upbm affinity estimate (log intensity, higher = more binding, comparable within an allelic series)"
same,binding signal,HOXA7 [5],"8.49 upbm affinity estimate (log intensity, higher = more binding, comparable within an allelic series)"
